Screens deposited in PubChem by National Center for Advancing Translational Sciences (NCATS).
The list is not random: actives were taken first. Their share in the collection is about 8.7%.
JMJD2A Tudor: JMJD2A Tudor domain (human) inhibition; O75164; AlphaScreen JMJD2A-Tudor / H3K4me3 peptide binding; Potency, µM (top dose mostly 114 µM), for inactives: top-dose activity change, negative = inhibition, most hits filed as inhibitors; hit rate 4.4% among 390,000; further: on the % scale 0 is the no-effect control and ±100 the full control effect; nearly all actives have a fitted effect of over 50% in size
ALOX12 inh: blocks human arachidonate 12S-lipoxygenase. purified 12hLO, xylenol orange hydroperoxide absorbance. P18054. hit rate 1.1% among 580,000. Potency, µM (doses to about 108 µM), without a hit: top-dose activity change, negative = inhibition, usual class: inhibitors; further: on the % scale 0 is the no-effect control and ±100 the full control effect
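Purified human 12hLO (150 nM final) in 25 mM Hepes, 0.01% Triton X-100, pH 7.0 was preincubated 15 min at room temperature with compound. Then 40 uM arachidonic acid was added, 30 min. Hydroperoxide was read by Fe-XO absorbance ratio 573/405 nm.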
Sfp inh: blocks B. subtilis Sfp PPTase activity; Q9F4F7; Biochemical Sfp PPTase activity, qHTS; Potency, µM, without a hit: largest response in the series, negative = inhibition, actives largely listed as inhibitors; hit rate 3.5% among 310,000; AID 1490;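 further: the enzyme is Sfp with the accession as filed and its product quenches rhodamine fluorescence; 0% = enzyme reaction without inhibitor and -100% = no enzyme wells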
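After 15 min at room temperature with compound, 15 nM Sfp received 5 uM rhodamine-CoA plus 12.5 uM BHQ-2-ybbR (50 mM Hepes pH 7.6, 10 mM MgCl2). Rate came from the fluorescence difference over 30 min, ex 525/em 598 nm.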
HP1b binding inh: HP1-beta chromodomain-methylated histone interaction inhibition | hit rate 0.56% among 390,000 | AID 540317 | Potency, µM (highest dose often 114 µM), inactives show at the top dose activity change, negative = inhibition, actives largely listed as inhibitors | AlphaScreen HP1-beta / biotin-H3K9me3 peptide binding; further: nearly all actives have a fitted effect of over 70% in size
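Compound inhibition of the preformed complex between 50 nM HP1-beta and 50 nM biotinylated H3K9me3 peptide was read by AlphaScreen. Buffer was PBS pH 7.4 with 0.01% Tween-20. Incubations ran 30 min at room temperature, with 10 ug/mL donor/acceptor beads.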
G9a block: blocks human histone lysine methyltransferase G9a; G9a H3K9 monomethylation, AlphaScreen, 2 h; hit rate 8.8% among 350,000; Potency, µM (highest dose often 102 µM), for the others: at the highest dose activity, negative = inhibition, most hits filed as inhibitors; Q96KQ7; AID 504332; further: on the % scale 0 is the no-effect control and ±100 the full control effect; nearly all actives have a fitted effect of over 75% in size
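Chemiluminescent proximity detection of H3K9 monomethylation, read after 10 min bead incubation in the dark. Reaction: 20 nM G9a, 500 nM biotin-H3K9 peptide, 20 uM SAM cofactor, 2 h, room temperature, following 15 min enzyme-compound preincubation.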
BAZ2B inh: blocks human BAZ2B | hit rate 4.4% among 360,000 | Potency, µM (titrated, usually from 114 µM), for inactives: top-dose activity change, negative = inhibition, actives largely listed as inhibitors | AID 504333 | Q9UIF8 | AlphaScreen BAZ2B-H3K14Ac peptide displacement; further: on the % scale 0 is the no-effect control and ±100 the full control effect; nearly all actives have a fitted effect of over 60% in size
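BAZ2B (50 nM) with biotin-H3(5-23)K14Ac peptide (50 nM) in PBS pH 7.4, 0.01% Tween-20, preformed 30 min, then compound 30 min at room temperature; top concentration 110uM. AlphaScreen streptavidin donor/nickel chelate acceptor beads (10 ug/mL final), 20 min dark, signal read.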
Starred values were filed as active, the others as inactive; ? = inconclusive; / = no result shown; ! = a repeat was not active; [ ] = dose if it differs, or a comment. The call rests on the fitted dose curve; in most records, active means well fitted curve in the direction sought with a large enough effect; inconclusive means small, poorly fitted or top-dose-only effect, or another doubt; inactive means no such curve, though single readings can be large; an effect the other way counts as inactive or inconclusive. Potency means the concentration at half of the fitted maximal effect.

SMILES	JMJD2A Tudor	ALOX12 inh	Sfp inh	HP1b binding inh	G9a block	BAZ2B inh
CC(C)Sc1oc(-c2ccco2)nc1S(=O)(=O)c1ccc(F)cc1	?	28.2µM*!	?	20.5%	10µM*	-20.3%
Cn1c(N)c(C(=O)COC(=O)Cc2ccc(Br)cc2)c(=O)n(C)c1=O	-4.1%	12.5%	/	20.5%	/	/
CN(C)C(=O)c1ccc(F)c(F)c1	/	-1.1%	/	/	/	/
CCN1c2cc(C(=O)Nc3ccc(F)c(Cl)c3)ccc2C(=O)N2CCCCCC21 (centres undefined)	/	2.3%	/	/	/	/
COc1ccc(NC(=O)CCS(=O)(=O)c2ccc(Br)s2)cc1	-29.7%	-27.6%	12.6%	-31.5%	17.8µM*	?
CCN1CCN(c2cc(=O)n(C3CCCCC3)c(=O)[nH]2)CC1	7.6%	11.4%[57.4 µM]	20.2%	57.7%	50.1µM*	10.7%
Clc1cccc(N/N=C(\Cc2nc3ccccc3[nH]2)c2ccccc2)c1	?	12.6µM*	45.3%	2.3%	25.1µM*	-28.9%
Cc1c(NC(=O)Nc2ccc([N+](=O)[O-])cc2)c(=O)n(-c2ccccc2)n1C	15.8µM*	0.0%	6.3%	12.6%	18.0%	-3.2%
CCCCN1C(=O)[C@@H]2C[C@@H](O)CN2C2(CN(Cc3ccc(OC)cc3)C2)C1=O	/	25.3%[176 µM]	/	/	/	/
COC[C@@H]1CN(C(=O)c2cc(C)oc2C)C[C@H]1c1ccccn1	/	-3.4%	/	/	/	/
N=c1n(CCN2CCCC2)c2ccccc2n1CC(O)c1ccco1 (centres undefined)	-17.9%	-23.7%	6.8%	1.5%	?	?
CC(=O)n1cc([C@@H]2C=C(C(=O)N3CCN(C)CC3)O[C@H](OCc3ccc(CO)cc3)C2)c2ccccc21	-13.6%	-56.0%	/	34.9%	/	/
Cc1ccc(-c2cn3c(n2)sc2cc(C(=O)NCc4cccs4)ccc23)cc1	-16.4%	-16.0%	/	33.2%	-8.5%[59 µM]	-7.5%
COc1cc(-c2noc(C)c2C#CC2(N)CCCCC2)cc(OC)c1OC	-23.6%	-0.9%	-13.7%	24.4%	14.1µM*	?
C=CC#CCCCc1ccc(OC(=O)c2ccc(C(=O)Oc3ccc(CCCC#CC=C)cc3C)cc2)c(C)c1	/	-9.6%	/	/	/	/
CCOc1ccc(/C=C/c2nc(C#N)c(NCc3ccc(F)cc3)o2)cc1	/	0.1%	/	/	/	/
CNC(=S)N/N=C/c1cn(Cc2ccc(F)cc2)c2ccccc12	-24.0%	28.2µM*	4.7%	14.5%	47.7%[59 µM]	?
O=C(CCc1ccsc1)N(Cc1ccccn1)C1CC1	/	0.1%	/	/	/	/
Cc1ccc(-c2nc(C(=O)NC3CCCCCC3)no2)cc1	15.8µM*	460.3%	/	46.2%	/	/
O=C(Nc1ccccc1Br)c1cc(C2CC2)nn1-c1ccccc1	/	17.7%	/	/	/	/
Cc1c(NC(=O)COC(=O)c2cc(-c3ccc(-c4ccccc4)cc3)nc3ccccc23)c(=O)n(-c2ccccc2)n1C	-12.5%	-15.4%	50.1µM*	33.9%	1.1%[59 µM]	-1.9%
CC(C)=CC1C(C(=O)NC23CC4CC(CC(C4)C2)C3)C1(C)C (centres undefined)	/	-0.8%	/	/	/	/
CC(C)N(C1=N/C(=C\c2ccco2)C(=O)N1c1ccccc1)C(C)C	-5.1%	-13.6%	-9.3%	8.5%	?	-4.2%
Cc1cc(O)c(C(=O)Nc2cccc(Cl)c2)c(=O)n1C	0.3%	-12.5%	15.0%	41.2%	50.1µM*	-5.1%
CSC(=S)N/N=C(\C)c1ccc(Br)cc1	?	44.7µM*	-26.1%	?	?	?
SMILES	JMJD2A Tudor	ALOX12 inh	Sfp inh	HP1b binding inh	G9a block	BAZ2B inh
CC(=O)/C=C/C1C(C)=CCC(C)C1(C)C (centres undefined)	/	-17.1%[176 µM]	/	/	/	/
CCn1ncc(N2CCC(NC(=O)Cc3ccsc3)CC2)cc1=O	/	20.4%	/	/	/	/
CC1(C)CC(=O)C2=C(C1)c1c(ccc3ccccc13)NC2c1cc([N+](=O)[O-])cc([N+](=O)[O-])c1O (centres undefined)	56.2µM*	39.8µM*	3.98µM*	?	?	50.1µM*
Cc1ccc(C(=O)Nc2ccc(N3CCN(C)CC3)cc2)cc1C	-26.2%	5.6%	8.4%	4.0%	70.8µM*	-37.1%
N#C/C(=C/c1cccn1-c1cccc(C(=O)O)c1)c1ccc(F)cc1	-34.8%	?	19.2%	-2.5%	?	50.1µM*
CNC(=S)N/N=C/c1cn(CCOc2ccc(OC)cc2)c2ccccc12	?	39.8µM*	8.5%	-18.3%	12.7%[59 µM]	?
CCCCC1=CC2=C(c3ccco3)C(=O)C(C)(OC(=O)c3ccc(OC)cc3)C(=O)C2=CN1Cc1ccccc1 (centres undefined)	?	-26.4%	44.7µM*!	14.8%	-38.5%[59 µM]	?
Cc1cccc(C)c1NC(=O)CN(C)C(=O)COc1ccc2oc3c(c2c1)CCCC3	/	28.5%	/	/	/	/
Cc1ccc(C(=O)COC(=O)COc2ccccc2[N+](=O)[O-])s1	-5.7%	?	/	32.9%	5.4%[12.7 µM]	-6.8%
CCNc1ccc(S(=O)(=O)N(C)C)cc1NCC(=O)Nc1ccccc1Cl	?	-4.5%	2.4%	-23.6%	39.8µM*	?
Cc1csc(SCC(=O)Nc2oc(C)c3c(C)n[nH]c(=O)c23)n1	-6.2%	-28.7%	/	39.6%	?	-5.0%
Cc1ccc(CN(C(=O)c2ccco2)C(C(=O)NC2CCCC2)c2ccc(N3CCOCC3)cc2)cc1 (centres undefined)	-14.3%	8.7%	5.1%	19.1%	28.2µM*	-17.3%
NCCCC(=O)O	6.5%	-13.4%	7.4%	27.2%	2.82µM*	26.2%
COc1ccc(C(=O)Nc2ccc(/C(C)=N/NC(=O)c3ccncc3)cc2)cc1	/	14.3%	50.1µM*	/	22.4µM*	50.1µM*
O=C(Cc1ccccc1)Nc1ccnn1C1CCN(Cc2cc3ccccc3s2)CC1	/	8.3%	/	/	/	/
COc1ccc(-c2csc(NC(=O)CSCc3c(C)noc3C)n2)cc1OC	-28.3%	3.3%	-6.2%	-1.6%	/	?
COc1ccc(CNC(=O)c2ccc3c(c2)N(C)C(=O)CS3=O)cc1 (centres undefined)	-4.3%	-81.0%	44.7µM*	57.9%	-6.4%	-0.5%
CCCN1CNC(=S)N(c2ccccc2C)C1	-1.0%	-14.3%	3.4%	22.7%	7.1%[59 µM]	-12.9%
Cc1ccccc1CC(=O)N1CC(C(=O)NC2CCCCC2)C2(CCOCC2)C1 (centres undefined)	/	39.5%	/	/	/	/
Cc1ccc(S(=O)(=O)NC(Cc2ccccc2)C(=O)O)cc1 (centres undefined)	5.2%[57.1 µM]	-9.4%	9.1%	36.9%	-31.2%	-5.4%
O=C(COc1ccc(S(=O)(=O)NC2CCCCC2)cc1)NCc1cccnc1	-16.9%	17.4%	10.1%	12.9%	1.8%[59 µM]	7.0%
O=C(Nc1ccc(-c2ccc(Cl)cc2)cc1)c1ccncc1	/	7.08µM*	/	/	/	/
